# Records with an inconclusive call do not appear. Where a call stands in place of a potency, no number is given. A number with no mark means an inactive call. Active and inactive are the calls of the source. Calls come from the whole dose curve; as a rule, active = well fitted curve in the direction sought with a large enough effect; inconclusive = small, poorly fitted or top-dose-only effect, or another doubt; inactive = no such curve, though single readings can be large; an effect the other way counts as inactive or inconclusive. Peptide text beside a SMILES is read from it.
# Columns and labels:
# [1] = target: Aldehyde dehydrogenase, mitochondrial (Homo sapiens) (UniProt P05091); assay: qHTS for Inhibitors of the Aldehyde Dehydrogenase Family (ALDH2) Primary screen (AID 2061308); conditions: ALDH2 enzyme inhibition qHTS, 1536-well; series mostly up to 56 µM; note: nearly all actives have a fitted effect of over 55% in size
# [2] = target: Retinaldehyde dehydrogenase 3 (Homo sapiens) (UniProt P47895); assay: qHTS for Inhibitors of the Aldehyde Dehydrogenase Family (ALDH1A3) Primary screen (AID 2061315); conditions: ALDH inhibition qHTS; series mostly up to 56 µM
# [3] = BET inhibitor-based combinations targeting novel dependencies in MECOM-rearranged (r) AML: SET-2 cell line (AID 2202231); conditions: SET-2 AML cells viability, CellTiter-Glo luminescence, 48 h; viability: hits give low values, concentration not given here; note: nearly all actives have a fitted effect of over 35% in size
# How it was run: (§1)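 Here, 11-point titrations of each agent were applied to 500 seeded cells and incubated 48 hr; CellTiter-Glo signal, scaled against DMSO and empty wells, was integrated as AUC, then Z-scored within the individual line.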
# [4] = BET inhibitor-based combinations targeting novel dependencies in MECOM-rearranged (r) AML: OCI-AML3 cell line (AID 2202232); conditions: CellTiter-Glo luminescence, 48 h; Potency: OCI-AML3 viability; series mostly up to 46 µM; note: potency is the fitted concentration of half-maximal effect; nearly all actives have a fitted effect of over 35% in size
# How it was run: as §1
smiles,measurement,setting,value
COc1cc(C(C)=O)ccc1O[C@@H]1O[C@H](CO[C@@H]2O[C@@H](C)[C@H](O)[C@@H](O)[C@H]2O)[C@@H](O)[C@H](O)[C@H]1O,Potency,[1],inactive
same,Potency,[2],inactive
CC1=CC2(O)/C=C/C(C)(O)CC(O)/C=C/C(=O)OC23C(=O)NC(CC(C)C)C3C1C (stereo not drawn),Potency,[1],inactive
same,Potency,[2],inactive
C/C=C(/C)C(=O)O[C@@H]1C[C@@H](OC(=O)CC(C)C)C2(C)C3C(=O)C=C(C)C2C3C1(C)C (stereo partly drawn),Potency,[1],inactive
same,Potency,[2],inactive
CC1=CCC2C(C)(C)CCCC2(C)C1CC12OC1C(O)C(CO)=CC2O (stereo not drawn),Potency,[1],inactive
same,Potency,[2],inactive
COC(=O)C1=CO[C@@H](O[C@@H]2O[C@H](CO)[C@@H](O)[C@H](O)[C@H]2O)[C@@H]2[C@@](C)(O)[C@@H](OC(=O)/C=C/c3ccc(O)cc3)C[C@]12O,Potency,[1],inactive
same,Potency,[2],inactive
COc1cc(O)cc(C)c1C(=O)OC1C(CO)OC(n2ccc(=O)[nH]c2=O)C1OC(C)=O (stereo not drawn),Potency,[1],inactive
same,Potency,[2],inactive
COc1ccccc1C(=O)Nc1cccc(NC(=O)c2cccc(C)c2)c1,Potency,[1],inactive
same,Potency,[2],inactive
CCC(C)(OC(C)=O)C(=O)O[C@H]1[C@H](OC(C)=O)[C@]2(CO)[C@H](O)[C@H](O)[C@]3(C)C(=CCC4[C@@]5(C)CC[C@H](O[C@@H]6O[C@H](C(=O)O)[C@@H](O)[C@H](O[C@@H]7OC[C@H](O)[C@H](O[C@@H]8OC[C@H](O)[C@H](O)[C@H]8O)[C@H]7O)[C@H]6O[C@@H]6O[C@H](CO)[C@@H](O)[C@H](O)[C@H]6O)C(C)(C)C5CC[C@]43C)[C@@H]2CC1(C)C (stereo partly drawn),"activity change, negative = inhibition",[1],-13.5% [at 11.2 µM]
same,"activity change, negative = inhibition",[2],11.4% [at 11.2 µM]
C[C@]1(CO)CCC[C@]2(C)C3=C(CCC12)COC3 (stereo partly drawn),Potency,[1],inactive
same,Potency,[2],inactive
COc1cc(Cc2cnc(N)nc2N)c(C(C)C)cc1OC,Potency,[1],inactive
same,Potency,[2],inactive
CC(=O)OC1CC2(C)C3=CCC4(C)C5C(O)C(O)C(C(C)C)C5(C)CCC4(C)C3CCC2C(C)(C)C1OC1OC(CO)C(O)C(O)C1O (stereo not drawn),Potency,[1],inactive
same,Potency,[2],inactive
CSCC[C@H](NC(=O)[C@H](CO)NC(=O)[C@H](CCC(=O)O)NC(C)=O)C(=O)N[C@H](C=O)CC(=O)O (Ac-ESMD-aldehyde),"activity change, negative = inhibition",[1],-17.2% [at 11.2 µM]
same,"activity change, negative = inhibition",[2],-13.4% [at 11.2 µM]
Fc1ccccc1CNCc1ccc(-c2ccnc3[nH]ccc23)cc1,Potency,[1],inactive
same,Potency,[2],inactive
CC(=O)O[C@H]1CC(C)(C)CC2[C@@]13[C@H](O)C[C@]1(C)[C@@]2(CCC2[C@@]4(C)CC[C@H](O[C@@H]5OC[C@H](O[C@@H]6O[C@H](CO)[C@@H](O)[C@H](O)[C@H]6O[C@@H]6OC[C@@H](O)[C@H](O)[C@H]6O)[C@H](O)[C@H]5O[C@@H]5O[C@H](CO)[C@@H](O)[C@H](O)[C@H]5O)C(C)(C)C4CC[C@]21C)O[C@@H]3O (stereo partly drawn),Potency,[1],inactive
same,Potency,[2],inactive
CC(=O)C1=C(O)C=C2Oc3c(C(C)=O)c(O)c(C)c(O)c3[C@]2(C)C1=O,Potency,[1],inactive
same,Potency,[2],inactive
CC(C)C1(O[C@@H]2O[C@H](CO)[C@@H](O)[C@H](O)[C@H]2O)CC=C(CO)CC1 (stereo partly drawn),Potency,[1],inactive
same,Potency,[2],inactive
CN(CC1(C)CCCO1)S(=O)(=O)c1ccc(Cl)c(S(N)(=O)=O)c1 (stereo not drawn),Potency,[1],inactive
same,Potency,[2],inactive
Cc1cc(OCCCS(C)(=O)=O)cc(C)c1-c1cccc(COc2ccc(C3=CC(=O)NS3=O)cc2)c1 (stereo not drawn),Potency,[1],inactive
same,Potency,[2],inactive
CC1=C2CC(=O)C(C)CC/C=C(\C)CC2OC1=O (stereo not drawn),Potency,[1],inactive
same,Potency,[2],inactive
C=C(C)C1CC(O)C(C)C12CC(O)C1(C)OC1C2O (stereo not drawn),Potency,[1],inactive
same,Potency,[2],inactive
CC(NC(=O)C(O)C(C)C)C(=O)NC1C(=O)N(C)CCc2ccccc21 (stereo not drawn),Potency,[1],inactive
same,Potency,[2],inactive
CCOc1ccc(-c2nn3ncccc3c2-c2ccc(S(C)(=O)=O)cc2)cc1,Potency,[1],inactive
same,Potency,[2],inactive
CC1(C)CC[C@]2(C(=O)O[C@@H]3O[C@H](CO)[C@@H](O)[C@H](O)[C@H]3O)CC[C@]3(C)C(=CCC4[C@@]5(C)C[C@@H](O)[C@H](O)[C@@](C)(CO)C5CC[C@]43C)C2C1 (stereo partly drawn),Potency,[1],inactive
same,Potency,[2],inactive
O=C(O)CCc1cccc(O[C@@H]2O[C@H](CO)[C@@H](O)[C@H](O)[C@H]2O)c1O,Potency,[1],inactive
same,Potency,[2],inactive
COC(=O)C1C(c2ccc(O)cc2)C(C(=O)O)C1c1ccc(O)cc1 (stereo not drawn),Potency,[1],inactive
same,Potency,[2],inactive
C=C1CCC2C(C)(C(=O)OC)CCCC2(C)C1CCC(C)CC(=O)O (stereo not drawn),Potency,[1],inactive
same,Potency,[2],inactive
COC1=CC(=O)O[C@@H](CCc2ccccc2)[C@@H]1O,Potency,[1],inactive
same,Potency,[2],inactive
C[C@@H]1O[C@@H](O[C@H]2[C@H](OC(=O)[C@]34CCC(C)(C)C[C@H]3C3=CCC5[C@@]6(C)CC[C@H](O[C@@H]7O[C@H](C(=O)O)[C@@H](O)[C@H](O)[C@H]7O[C@@H]7O[C@H](CO)[C@H](O)[C@H](O)[C@H]7O)[C@@](C)(C=O)C6CC[C@@]5(C)[C@]3(C)C[C@H]4O)O[C@H](C)[C@H](O[C@@H]3O[C@H](C)[C@H](O)[C@H](O)[C@H]3O)[C@@H]2O)[C@H](O)[C@H](O)[C@H]1O[C@@H]1OC[C@@H](O)[C@H](O[C@@H]2O[C@H](CO)[C@@H](O)[C@H](O)[C@H]2O)[C@H]1O (stereo partly drawn),"activity change, negative = inhibition",[1],-7.78% [at 11.2 µM]
same,"activity change, negative = inhibition",[2],-11.5% [at 11.2 µM]
CC1CCC2C(C(=O)O)=CC3C(O)C(C)(C)CC123 (stereo not drawn),Potency,[1],inactive
same,Potency,[2],inactive
Cc1c(O)cc2c(c1O)COC1(O)CCCOC21 (stereo not drawn),Potency,[1],inactive
same,Potency,[2],inactive
C/C=C1\[C@H](O[C@@H]2O[C@H](CO)[C@@H](O)[C@H](O)[C@H]2O)OC=C(C(=O)OC)[C@H]1CC(=O)O,Potency,[1],inactive
same,Potency,[2],inactive
CC(=O)Nc1ccc(S(=O)(=O)Nc2cc(C)on2)cc1,Potency,[1],inactive
same,Potency,[2],inactive
C[C@@]12C[C@]3(O)O[C@H](O1)[C@]1(COC(=O)c4ccccc4)[C@H]3C[C@@]12O[C@@H]1O[C@H](COC(=O)c2ccccc2)[C@@H](O)[C@H](O)[C@H]1O,Potency,[1],inactive
same,Potency,[2],inactive
N#CC1C(=O)Nc2scc(-c3ccc(-c4ccccc4O)cc3)c2C1=O (stereo not drawn),Potency,[1],inactive
same,Potency,[2],inactive
CC(C)=CCc1ccc(Oc2c(O)cc(C)cc2CO)c(C(=O)O)c1O,Potency,[1],inactive
same,Potency,[2],inactive
COc1cc(C)c(C(=O)O[C@@H]2[C@H](O)[C@@H](CO)O[C@H]2n2ccc(=O)[nH]c2=O)c(OC)c1,Potency,[1],inactive
same,Potency,[2],inactive
C[C@@H]1CC[C@]2(C(=O)O)CC[C@]3(C)C(=CCC4[C@@]5(C)CC[C@H](O)[C@](C)(C(=O)O)C5CC[C@]43C)C2[C@]1(C)O (stereo partly drawn),Potency,[1],inactive
same,Potency,[2],inactive
COCCCc1sc(-c2ccccc2)nc1C(=O)Nc1ccccc1-c1nc2cc(CN3CCCC3)cnc2s1,Potency,[1],inactive
same,Potency,[2],inactive
same,viability,[3],121%
same,Potency,[4],9.1 µM (active)
